From PubChem BioAssay (NCATS)
Several values for one entry are separate records, joined by “and”; a condition that tells them apart may be missing. Identical values can stand only once. Records with an inconclusive call do not appear. Activity calls are given as the source filed them. Unless noted, calls follow the shape of the dose curve; as a rule, active = well fitted curve in the direction sought with a large enough effect; inconclusive = small, poorly fitted or top-dose-only effect, or another doubt; inactive = no such curve, though single readings can be large; an effect the other way counts as inactive or inconclusive.

Legend:
[1] = biological target: Mitogen-activated protein kinase 10 (Mus musculus) (UniProt Q61831); test: JNK3 AlphaScreen Assay (AID 530; active = well fitted curve in either direction with a large enough effect, not every such curve was filed as active;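 also: kinase came from lysate of stimulated human HepG2 cells; signal reports phosphorylation of biotinylated GST-cJun 1-79 at Ser73 with 10 µM ATP; % is scaled to controls: 0 for no effect and ±100 for the full control effect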)
In short: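 qHTS format: compounds tested as titrations against IL-1beta/TNF-alpha-activated HepG2 lysate JNK3 with biotin-GST-cJun substrate and 10 uM ATP at room temperature. Loss of anti-phospho-cJun AlphaScreen signal indicates inhibition.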

[2] = Cell Viability - Mesenchymal (AID 546);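 also: cells exposed to compound for 40 hours before reading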
In short: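 Human kidney mesenchymal cells from normal renal glomeruli, 1000 cells/well, rested 5 hr at 37 °C, then treated 40 hr at 37 °C in complete medium. Cellular ATP read by CellTiter-Glo luminescence; AC50 from Hill-equation fits.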

[3] = Cellular Toxicity (caspase-3) HepG2 (AID 654);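 also: cells exposed to compound for 16 hours before reading; 0% = DMSO alone and 100% = caspase signal from 100 µM tamoxifen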
In short: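 qHTS, HepG2, 1500 cells/well, complete medium; cpd 16 h 37 °C; Caspase-Glo 3/7, 20 min RT; lum. Norm: DMSO vs 100 uM tamoxifen; AC50 Hill fit.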

[4] = Cellular Toxicity (caspase-3) Jurkat (AID 655); settings: Jurkat caspase-3 activation, luminescence; caspase-3 activation: at 92.2 µM (top of the series), DMSO = 0%, tamoxifen = 100%;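 also: cells exposed to compound for 16 h at 37 °C before reading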
In short: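 5000 Jurkat cells/well; compound 16 hr, 37 °C; Caspase-Glo 3/7 added, 20 min RT; luminescence read. Norm: DMSO = 0%, tamoxifen 100 uM = 100%. AC50, Hill model.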

[5] = Cellular Toxicity (caspase-3) SK-N-SH (AID 661);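 also: 0% = DMSO basal and 100% = 10 µM staurosporine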
In short: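 Caspase 3/7 activation is measured as a luminescence increase from aminoluciferin released by substrate cleavage in SK-N-SH cells after 16 hr compound treatment; values are AC50 from concentration-response curves.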

[6] = Cellular Toxicity (caspase-3) Hek293 (AID 664); settings: HEK293 caspase-3 activation, DMSO = 0%, 100 µM tamoxifen = 100%; at 92.2 µM (top of the series);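 also: cells exposed to compound for 16 h at 37 °C before readout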
In short: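 Activation of caspase-3/7 is measured as increased luminescence from cleaved peptide-aminoluciferin substrate in HEK293 cells treated 16 hours at 37 °C. AC50 values come from Hill-equation fits of concentration-response data.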

[7] = Cellular Toxicity (caspase-3) NIH 3T3 (AID 666);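 also: caspase signal read after 16 h compound exposure; 0% = DMSO basal and 100% = 100 µM tamoxifen stimulation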
In short: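 Concentration-response qHTS in NIH 3T3 mouse fibroblasts scores caspase-3/7 activation as rising luminescence after 16 hr compound exposure. Signals are scaled between DMSO-only and 100 uM tamoxifen.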

[8] = MultiTox-Fluor Cytotoxicity Assay - LYMP1-001 - Dead Cells (AID 946);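 also: 0% = DMSO and 100% = tetraoctylammonium bromide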
In short: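 LYMP1-001 lymphoblastoid cells (2500/well) treated 16 h at 37 C. Dead-cell protease cleavage of bis-AAF-R110 read at Ex/Em 485/520. Normalized to DMSO and 15 uM tetraoctylammonium bromide; AC50 from Hill fits.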

[9] = Cell Viability - LYMP2-019 (AID 973);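 also: 0% = DMSO alone and full effect = 92 µM tetraoctylammonium bromide; nearly all actives have a fitted effect of over 55% in size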
In short: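 Cells plated at 2500/well and allowed 5 hr at 37 C before compound addition. After 24 hr incubation, CellTiter-Glo reagent was added, plates sat 30 min at room temperature, and luminescence was recorded.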

[10] = Cell Viability - LYMP2-023 (AID 975);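 also: cellular ATP measured by luciferase luminescence as viability proxy; plate controls were DMSO only for no effect and 92 µM tetraoctylammonium bromide control for full effect; nearly all actives have a fitted effect of over 55% in size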
In short: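 Concentration-dependent drop in intracellular ATP measures acute cytotoxicity in a human lymphoblastoid line treated for 24 hours in complete culture medium. AC50 values are taken from Hill-equation fits of qHTS data.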

[11] = Cell Viability - LYMP2-002 (AID 977);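 also: compound exposure lasted 24 h at 37 °C; plate controls were DMSO only for no effect and 92 µM tetraoctylammonium bromide for full effect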
In short: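 Human lymphoblastoid LYMP2-002 cells, 2500 per well, exposed to compounds for 24 h at 37 C in complete medium; viability read as intracellular ATP by CellTiter-Glo luminescence, AC50 from Hill fits.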

[12] = Cell Viability - LYMP2-008 (AID 980); also: % is scaled to controls: 0 for no effect and ±100 for the full control effect; nearly all actives have a fitted effect of over 60% in size
In short: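 Acute cytotoxicity is scored as concentration-dependent loss of cellular ATP in a human lymphoblastoid line after 24 hr treatment at 37 C. ATP is quantified by luciferase luminescence.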

[13] = qHTS assay for small molecule activators of the p53 signaling pathway (AID 651743; active = well fitted activation curve with a large enough effect in the signal ratio, not every such curve was filed as active; the % refers to the signal ratio; also: % of control where 0% means no effect); settings: HCT-116 p53RE-bla, beta-lactamase FRET ratio, 16 h; activation: active compounds read high
In short: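 HCT-116 p53RE-bla, 4,000 cells/well; 5 h settle; cpd/DMSO 16 h, 37 C; LiveBLAzer B/G 2 h RT; fluorescence intensity.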

[14] = biological target: Tumor necrosis factor (Homo sapiens) (UniProt P01375); test: qHTS assay to identify small molecules that stimulate Tumor Necrosis Factor-alpha (TNF-alpha) secretion (AID 651757; active = well fitted curve in the direction sought with a large enough effect in the signal ratio; the % refers to the signal ratio; also: 0% is about no effect)
In short: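 Secreted TNF-alpha from compound-treated THP-1 cells (17 hrs, 37 C) was quantified with a homogeneous time-resolved fluorescence antibody assay.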

[15] = qHTS assay for small molecule agonists of the antioxidant response element (ARE) signaling pathway measured by Nrf2-dependant transcriptional activity (AID 720636; active = well fitted curve in the direction sought with a large enough effect in the repeat runs; an effect the other way counts as inactive or inconclusive;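 also: HepG2 cells with an ARE-driven luciferase reporter; % of control where 0% means no effect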)
In short: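 We exposed ARE-luc HepG2 cells, seeded in assay medium with 1% dialyzed FBS and allowed 6 hr to adhere, to test compounds overnight (16 hr, 37 C) before measuring luciferase with ONE-Glo.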

[16] = qHTS assay for small molecule antagonists of the retinoid-related orphan receptor gamma (ROR-gamma) signaling pathway - cell viability counter screen (AID 720652; active = well fitted curve in the direction sought with a large enough effect in the repeat runs; an effect the other way counts as inactive or inconclusive;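 also: CHO reporter cells with doxycycline-induced ROR-gamma expression; compound exposure lasted 16 hr before ATP read; % is scaled to controls: 0 for no effect and ±100 for the full control effect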)
In short: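 Cytotoxicity is quantified via intracellular ATP (CellTiter-Glo luminescence) in doxycycline-induced CHO ROR response element-luciferase reporter cells treated with compound for 16 hr at 37 C, 5% CO2.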

[17] = qHTS assay for cell viability of the p53RE-bla HCT-116 cell line (AID 743292); also: % is scaled to controls: 0 for no effect and ±100 for the full control effect; nearly all actives have a fitted effect of over 55% in size
In short: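 In this qHTS counter-screen, metabolically competent p53RE-bla HCT-116 cells were counted via their ATP content. Compounds were applied for 16 h at 37 C and luciferase-coupled luminescence was measured.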

[18] = Cellular Toxicity (caspase-3) SHSY5Y (AID 657)
In short: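 qHTS, SH-SY5Y, 1500 cells/well, 5 h pre-incubation 37 °C; compound 16 h 37 °C; Caspase-Glo 3/7 1 h RT; luminescence. Norm.: DMSO = 0, 10 uM staurosporine = 100%. Hill fit → AC50.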

[19] = Cell Viability - LYMP2-009 (AID 968);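 also: 0% = DMSO alone and the full-kill end = tetraoctylammonium bromide at 92 µM; nearly all actives have a fitted effect of over 55% in size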
[20] = Cell Viability - LYMP2-024 (AID 988);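 also: plate controls were DMSO only for no effect and 92 µM tetraoctylammonium bromide for full effect; nearly all actives have a fitted effect of over 60% in size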
In short: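 Acute toxicity is measured as concentration-dependent loss of intracellular ATP in a human lymphoblastoid line treated 24 hours at 37 C. Luciferase luminescence quantifies ATP; AC50 values come from standard Hill-equation modelling.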

Tumor necrosis factor (Homo sapiens), sequence (P01375 whole entry, looked up): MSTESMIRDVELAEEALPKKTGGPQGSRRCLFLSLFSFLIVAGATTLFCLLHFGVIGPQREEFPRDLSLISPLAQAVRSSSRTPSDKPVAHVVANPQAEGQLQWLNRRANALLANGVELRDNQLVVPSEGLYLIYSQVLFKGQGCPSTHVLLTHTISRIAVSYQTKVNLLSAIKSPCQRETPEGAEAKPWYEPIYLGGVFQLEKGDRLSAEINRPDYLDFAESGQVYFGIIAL

O=C(O)CBr
inactive: Potency [1] | Potency [2] | outcome [3] | caspase-3 activation [4] 2.79% | Potency [5] | caspase-3 activation [6] 2.72% | Potency [7] | outcome [8] | Potency [9] | Potency [10] | Potency [11] | Potency [12] | activation [13] -0.316% | outcome [14] | Potency [15] | Potency [16] | Potency [17]

C=CCCC#N
inactive: caspase-3 activation [4] -1.73% | outcome [18] | Potency [5] | caspase-3 activation [6] -0.209% | outcome [8] | Potency [19] | Potency [10] | Potency [11] | Potency [12] | Potency [20] | activation [13] -2.14% | outcome [14] | Potency [15] | Potency [16] | Potency [17]

Oc1cc(Cl)cc(Cl)c1
inactive: Potency [1] | Potency [2] | caspase-3 activation [4] -0.202% | outcome [18] | caspase-3 activation [6] -1.48% | Potency [7] | outcome [8] | Potency [19] | Potency [9] | Potency [10] | Potency [11] | Potency [12] | Potency [20] | activation [13] 1.86% | outcome [14] | Potency [15] | Potency [17]

C=CC#N
inactive: Potency [1] | Potency [2] | outcome [3] | caspase-3 activation [4] -0.0463% | outcome [18] | Potency [5] | caspase-3 activation [6] -0.49% | Potency [7] | outcome [8] | Potency [19] | Potency [9] | Potency [10] | Potency [11] | Potency [12] | Potency [20] | activation [13] -2.66% | outcome [14] | Potency [15] | Potency [16] | Potency [17]

Clc1cccc(Cl)c1Cl
inactive: Potency [2] | outcome [3] | caspase-3 activation [4] -0.0806% | outcome [18] | Potency [5] | caspase-3 activation [6] -0.313% | outcome [8] | Potency [19] | Potency [10] | Potency [11] | Potency [12] | Potency [20] | Potency [15] | Potency [16] | Potency [17]

CN(C)N=O
inactive: Potency [1] | Potency [2] | caspase-3 activation [4] 0.809% | outcome [18] | Potency [5] | caspase-3 activation [6] 5.49% | Potency [7] | Potency [19] | Potency [9] | Potency [10] | Potency [11] | Potency [12] | Potency [20] | activation [13] -2.39% | outcome [14] | Potency [15] | Potency [16] | Potency [17]

CC12CC1(C)C(=O)N(c1cc(Cl)cc(Cl)c1)C2=O (stereo unspecified)
inactive: Potency [1] | Potency [2] | outcome [3] | caspase-3 activation [4] -1.16% | outcome [18] | Potency [5] | caspase-3 activation [6] 1.47% | Potency [7] | outcome [8] | Potency [19] | Potency [10] | Potency [11] | activation [13] 3.14% | outcome [14] | Potency [15] | Potency [17]

c1ccc(P(c2ccccc2)c2ccccc2)cc1
inactive: caspase-3 activation [4] 0.655% | outcome [18] | Potency [5] | Potency [7] | outcome [8] | Potency [19] | Potency [10] | Potency [11] | Potency [12] | Potency [20] | activation [13] -3.71% | outcome [14] | Potency [15] | Potency [16] | Potency [17]

Oc1cccc(Cl)c1Cl
inactive: Potency [1] | Potency [2] | outcome [3] | caspase-3 activation [4] 0.319% | outcome [18] | Potency [5] | caspase-3 activation [6] 0.0996% | Potency [7] | outcome [8] | Potency [9] | Potency [10] | Potency [11] | Potency [12] | Potency [20] | activation [13] 0.548% | outcome [14] | Potency [15] | Potency [16]

O=c1ccc(=O)[nH][nH]1
inactive: Potency [2] | outcome [3] | Potency [5] | Potency [7] | outcome [8] | Potency [19] | Potency [9] | Potency [10] | Potency [12] | Potency [20] | activation [13] -0.833% and -3.13% | outcome [14] | Potency [16] | Potency [17]

CC(=O)CCC(C)=O
inactive: Potency [1] | Potency [2] | outcome [3] | caspase-3 activation [4] 0.378% | outcome [18] | caspase-3 activation [6] 0.261% | Potency [7] | outcome [8] | Potency [19] | Potency [9] | Potency [10] | Potency [12] | Potency [20] | activation [13] 0.727% | outcome [14] | Potency [17]

Cl/C=C/CCl
inactive: Potency [1] | Potency [2] | outcome [3] | outcome [18] | caspase-3 activation [6] -1.73% | Potency [7] | outcome [8] | Potency [19] | Potency [9] | Potency [11] | Potency [20] | activation [13] -2.05% | outcome [14] | Potency [15] | Potency [16] | Potency [17]

BrC(Br)Br
inactive: Potency [2] | outcome [3] | outcome [18] | caspase-3 activation [6] -0.311% | Potency [7] | Potency [19] | Potency [9] | Potency [10] | Potency [11] | Potency [12] | Potency [20] | Potency [15] | Potency [16] | Potency [17]
